# Source: PubChem (Sanford-Burnham Center for Chemical Genomics)
# CYP2C19 act – human CYP2C19 activators, primary screen, biochemical, luminescence | activation factor at 5 µM | 96,000 tested, under 10 active | AID 1025, 2008 | Cytochrome P450 2C19 (Homo sapiens), P33261 | recombinant CYP2C19, luciferin-H EGE luminescence; stronger effect = higher value; 0 = fully inhibited enzyme, 1 = untreated enzyme;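 active means activation factor of at least 2 at 5 µM in the primary screen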;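 further: 0 = wells with 2.5 mM tranylcypromine and 1 = vehicle-only wells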
# CYP2C19 inh – blockers of cytochrome P450 2C19 activity – biochemical, luminescence, ADME assay, primary screen | CYP2C19 Supersomes, luciferin-H EGE luminescence, 30 min | inhibition, % at 5 µM | hit rate 21% among 96,000;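 active means CYP2C19 inhibition above a set limit at 5 µM in the primary screen, cut at about 50% in these data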;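 further: plate controls were negative control wells for no effect and 2.5 mM tranylcypromine positive control for full effect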
# Mac1 fbg inh – inhibitors of CD11b/CD18 adhesion to fibrinogen, primary screen, K562 cells, luminescence; ATPlite luminescence; Mn2+ added to activate the integrin; Integrin beta-2 (Homo sapiens) + Integrin alpha-M (Homo sapiens), P05107+P11215; hit rate 0.54% among 93,000; inhibition, % at 10 µM;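 active means primary inhibition of 50% or more at 10 µM, then 40% or more on retest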
# Mac1 fbg enh – enhancers of CD11b/CD18 adhesion to fibrinogen, primary screen, K562 cells, luminescence; Integrin beta-2 (Homo sapiens) + Integrin alpha-M (Homo sapiens), P05107+P11215; ATPlite luminescence; activation, % at 10 µM; hit rate 0.07% among 93,000; AID 1499, 2009;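 active means 10 µM primary screen giving 50% or more activity, confirmed by 40% or more on retest at that dose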
# CYP2C9 activ – human CYP2C9 activators, primary screen, biochemical, luminescence; activation factor at 5 µM; AID 1024, 2008; hit rate 1.4% among 96,000; recombinant CYP2C9, luciferin-H conversion; stronger effect = higher value; factor 1 = untreated enzyme, 0 = blocked;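 active means activation factor of 2 or more for CYP2C9 at a 5 µM dose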;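 further: 0 = sulfaphenazole-blocked wells and 1 = vehicle-only wells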
# CYP2C9 inh – blockers of cytochrome P450 2C9 activity – biochemical, luminescence, ADME assay, primary screen; hit rate 20% among 96,000; inhibition, % at 5 µM; CYP2C9 Supersomes, luciferin-H conversion;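 active means blocking of liver enzyme CYP2C9 beyond about 50% at 5 µM, limit read from the data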
# Active calls of the source: *; · = no result shown. This is a sample that favours compounds with a hit; in the whole collection about 28% have one here.
SMILES,CYP2C19 act,CYP2C19 inh,Mac1 fbg inh,Mac1 fbg enh,CYP2C9 activ,CYP2C9 inh
O=C(CCl)Nc1ccc(Oc2cnc3ccccc3n2)cc1,0.7,35,5,5,1.8,-76
CC(=O)OC(C(=O)NCc1ccc2c(c1)OCO2)c1ccccc1Cl (stereo not drawn),0.1,93*,6,-4,0.5,54*
COc1ccc(N2CCN(C(c3ccccc3OC)c3nnnn3C3CCCC3)CC2)cc1 (stereo not drawn),0.2,76*,-9,-1,0.2,77*
O=C(COC(=O)[C@@H]1CCCN1S(=O)(=O)c1ccc(Cl)cc1)NC12CC3CC(CC(C3)C1)C2,·,·,-9,11,·,·
CCn1cc2c(c1-c1cccc(C)c1)c(=O)n(C)c(=O)n2C,0.8,15,-8,-3,1.1,-6
COCCn1c(C)cc(C(=O)CSc2ccc(NC(C)=O)cc2)c1C,0.1,93*,-8,2,0.9,6
c1ccc(CCn2nnnc2C(c2cccs2)N2CCOCC2)cc1 (stereo not drawn),0.7,27,-2,-2,1,-5
Cc1ccc(C)c(OCc2nc(-c3cccnc3)no2)c1,0.1,90*,12,-4,0.7,31
Cc1ccccc1NC(=O)Cc1nnc(SCc2ccc(Cl)c(Cl)c2)n1C,0.8,24,1,1,0.8,18
O=C(Cn1cnc2c(nnn2-c2ccc(F)cc2)c1=O)N1CCCC1,1.1,-14,2,0,1.1,-14
OC1(c2ccccc2F)CCN(Cc2nnc(-c3ccccc3)o2)CC1,0.8,16,-20,3,0.6,37
COc1ccc2oc(=O)c(C(=O)N3CCc4ccccc43)cc2c1,1,0,-16,6,2.2*,-117
CCCCCNc1nc2ccccc2nc1NS(=O)(=O)c1cccs1,1,4,15,-1,0.3,68*
COC(=O)c1sc(S(=O)(=O)Nc2ccc3cn[nH]c3c2)c(C(=O)OC)c1C,0.5,52*,-33,6,0.1,92*
Cc1ccc(SC(C)c2nc(-c3cccnc3)no2)cc1 (stereo not drawn),0.3,67*,16,12,0.2,82*
O=C(CN1C(=O)NC(Cc2ccccc2)C1=O)Nc1ccccc1 (stereo not drawn),0.9,10,-32,6,1,-4
O=C(COc1cc(Cl)c(Cl)cc1Cl)Nc1ccncc1,0,99*,·,·,0,100*
COc1ccc(NC(=O)c2cc(=O)c3ccccc3o2)cn1,0.9,10,-9,-4,1,2
CCCCC(=O)Nc1ccc2oc(-c3ccncc3)nc2c1,0.4,58*,-30,1,0.4,63*
C/[N+]([O-])=C1\Cc2ccccc2C1=O,0.9,6,-11,-1,0.9,7
CSc1nc(C)c2c(n1)N(c1ccc(C(C)C)cc1)CC2,1,-5,8,0,0.9,6
COc1cccc(NS(=O)(=O)c2c(C)cc(C)cc2C)c1,0,100*,-1,4,0.4,58*
O=C(O)c1ccc(OCCn2ccnc2)cc1,1.2,-20,-17,-7,1.1,-6
Cc1cc(C)c(C)c(OCC(=O)NCCN(C)C)c1,1,0,8,2,1,-5
CC1Cc2ccccc2N1C(=O)COC(=O)CNC(=O)c1ccc(Br)o1 (stereo not drawn),0.3,66*,0,5,0.5,51*
Brc1c(CSc2nc3ccccc3o2)nc2ncccn12,0.4,64*,-2,0,1.3,-31
COc1ccc(-c2nc(SCC(=O)NCc3ccco3)c(-c3ccccc3)[nH]2)cc1OC,0.2,78*,-9,-3,0.4,65*
CCC1(CC)NC(=S)N(Nc2ccccc2)C1=O,0.7,30,6,0,1,-3
